In PubChem BioAssay (NCATS):
Several values for one entry are separate records, joined by “and”; a condition that tells them apart may be missing. Identical values can stand only once. Values without a mark were called inactive. Records with an inconclusive call do not appear. Activity calls are given as the source filed them. Unless noted, calls come from the whole dose curve; as a rule, active = well fitted inhibition curve with a large enough effect; inconclusive = small, poorly fitted or top-dose-only effect; inactive = flat fitted curve, though single readings scatter.

tested on: not listed separately; experiment: Drug repurposing screens with cells derived from glioblastoma tumor samples (AID 1345199); details: GBM patient neurospheres viability, ATP luminescence, 48 h; tumour line A; note: nearly all actives have a fitted effect of over 40% in size; note: potency is the fitted concentration of half-maximal effect
Outline: (§1)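 Primary testing used CD133+ neurospheres from four GBM patients, seven concentrations, 48 h exposure and ATP-based viability; confirmation added three slower-growing patient lines.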

| Compound | Potency |
| --- | --- |
| C[n+]1c2cc(N)ccc2cc2ccc(N)cc21 (tested in a mixture with another compound) | 35.5 µM (active) |
| CCCN1CCCC[C@H]1C(=O)Nc1c(C)cccc1C | 35.5 µM (active) |
| CN1CCCC(CC2c3ccccc3Sc3ccccc32)C1 (stereo unspecified) | 2.24 µM (active) |
| OC[C@H]1O[C@@H](n2cnc3c(=S)nc[nH]c32)[C@H](O)[C@@H]1O | 1.41 µM (active) |
| CCCCCCCCCCCCCCCC[N+](C)(C)CCN(Cc1ccc(OC)cc1)c1ncccn1 | 8.91 µM (active) |
| Cc1c(C)n(CCN(C)C)c2ccc(C(=O)OCCN(C)C)cc12 | 10 µM (active) |
| Oc1c(I)cc(Cl)c2cccnc12 | 17.8 µM (active) |

same assay, conditions: GBM patient neurospheres viability, ATP luminescence, 48 h; tumour line B

| Compound | Potency |
| --- | --- |
| C[n+]1c2cc(N)ccc2cc2ccc(N)cc21 (tested in a mixture with another compound) | 11.2 µM (active) |
| N[C@H](Cc1c[nH]c2ccccc12)C(=O)O | 35.5 µM (active) |
| CN1CCCC(CC2c3ccccc3Sc3ccccc32)C1 (stereo unspecified) | 12.6 µM (active) |
| CCCCCCCCCCCCCCCC[N+](C)(C)CCN(Cc1ccc(OC)cc1)c1ncccn1 | 14.1 µM (active) |
| Oc1c(I)cc(Cl)c2cccnc12 | 17.8 µM (active) |

tested on: astro; experiment: as above; details: viability, ATP luminescence, 48 h; series mostly up to 45.9 µM
Outline: as §1

| Compound | Potency |
| --- | --- |
| Cc1cc(N)c2cc(NC(=O)Nc3ccc4nc(C)cc(N)c4c3)ccc2n1 | 35.5 µM (active) |
| COc1ccc(OC)c(C(O)CNC(=O)CN)c1 (stereo unspecified) | inactive |
| Cc1c(C(C)C)c(=O)n(-c2ccccc2)n1C | inactive |
| CCOc1ccc2nc3cc(N)ccc3c(N)c2c1 | inactive |
| CCC(C(=O)OCCN(CC)CC)c1ccccc1 (stereo unspecified) | inactive |
| CCCN1CCCC[C@H]1C(=O)Nc1c(C)cccc1C | inactive |
| OC[C@H]1O[C@@H](n2cnc3c(=S)nc[nH]c32)[C@H](O)[C@@H]1O | inactive |
| O=c1c(-c2ccccc2)c1-c1ccccc1 | 12.6 µM (active) |
| CO/N=C1\CN(c2nc3c(cc2F)c(=O)c(C(=O)O)cn3C2CC2)CC1CN (stereo unspecified) | inactive |
| CCCSS/C(CCO)=C(\C)N(C=O)Cc1cnc(C)nc1N | 22.4 µM (active) |
| CCCCCCCCCCCCCCCC[N+](C)(C)CC | 5.62 µM (active) |
| Cc1c(C)n(CCN(C)C)c2ccc(C(=O)OCCN(C)C)cc12 | inactive |
| CC1=C(C(=O)O)N2C(=O)[C@@H](NC(=O)[C@H](N)c3ccc(O)cc3)[C@H]2SC1 | inactive |
| CCCCC(CC)CN=C(N)NC(N)=NCCCCCCN=C(N)NC(N)=NCC(CC)CCCC (stereo unspecified) | 11.2 µM (active) |
| CN(C/C=C/c1ccccc1)Cc1cccc2ccccc12 | inactive |
| COc1cc(C=C2CCC/C(=C\c3ccc(O)c(OC)c3)C2=O)ccc1O | 20 µM (active) |
| NC(=NCCCCCCN=C(N)/N=C(\N)Nc1ccc(Cl)cc1)/N=C(\N)Nc1ccc(Cl)cc1 | 11.2 µM (active) |
| COc1cccc2c1C(=O)c1c(O)c3c(c(O)c1C2=O)C[C@@](O)(C(C)=O)C[C@@H]3O[C@H]1C[C@H](N)[C@H](O)[C@H](C)O1 | 1.12 µM (active) |

biological target: Nuclear receptor subfamily 1 group I member 2 (Rattus norvegicus) (UniProt Q9R1A7); experiment: qHTS assay for small molecule activators of the rat pregnane X receptor (rPXR) signaling pathway (AID 651751; call rule not given here; note: 0% is about no effect); details: rPXR reporter cells, luciferase (One-Glo), 24 h
Sequence (Q9R1A7 whole entry, looked up): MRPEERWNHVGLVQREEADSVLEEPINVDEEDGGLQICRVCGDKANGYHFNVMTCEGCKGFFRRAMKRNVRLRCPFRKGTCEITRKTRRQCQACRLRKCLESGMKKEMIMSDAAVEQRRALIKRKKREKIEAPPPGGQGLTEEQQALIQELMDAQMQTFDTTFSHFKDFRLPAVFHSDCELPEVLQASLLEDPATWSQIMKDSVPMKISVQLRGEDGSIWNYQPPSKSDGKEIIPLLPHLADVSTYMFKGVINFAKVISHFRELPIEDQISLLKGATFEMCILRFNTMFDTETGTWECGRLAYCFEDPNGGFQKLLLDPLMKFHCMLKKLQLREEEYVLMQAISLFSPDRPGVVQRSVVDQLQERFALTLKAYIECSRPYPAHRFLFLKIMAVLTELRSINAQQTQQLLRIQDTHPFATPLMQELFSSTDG

| Compound | max response |
| --- | --- |
| CN(C)C(=S)SC(=S)N(C)C | -1.67% |
| Oc1ccc(O)cc1 | -4.09% |
| CC(=O)Oc1ccc(C(c2ccc(OC(C)=O)cc2)c2ccccn2)cc1 | -3.28% |
| Oc1c(I)cc(Cl)c2cccnc12 | -1.19% |
| C=C(CC)C(=O)c1ccc(OCC(=O)O)c(Cl)c1Cl | -15% |
| O=C1OC(c2ccc(O)cc2)(c2ccc(O)cc2)c2ccccc21 | 7.44% and -0.397% |
| COc1cccc2c1C(=O)c1c(O)c3c(c(O)c1C2=O)C[C@@](O)(C(C)=O)C[C@@H]3O[C@H]1C[C@H](N)[C@H](O)[C@H](C)O1 | -12.1% |

tested on: not listed separately; experiment: qHTS assay for small molecule activators of the human pregnane X receptor (PXR) signaling pathway (AID 720659; call rule not given here; note: 0% is about no effect); details: DPX-2 HepG2 CYP3A4-luciferase, 24 h; series mostly up to 92.3 µM

| Compound | outcome |
| --- | --- |
| Oc1ccc(O)cc1 | inactive |
| C=C(CC)C(=O)c1ccc(OCC(=O)O)c(Cl)c1Cl | inactive |
| NC(=NCCCCCCN=C(N)/N=C(\N)Nc1ccc(Cl)cc1)/N=C(\N)Nc1ccc(Cl)cc1 | inactive |
| COc1cccc2c1C(=O)c1c(O)c3c(c(O)c1C2=O)C[C@@](O)(C(C)=O)C[C@@H]3O[C@H]1C[C@H](N)[C@H](O)[C@H](C)O1 | inactive |
